Compounds without any hit were thinned out: in the full panel of roughly 83,000, 20% have a hit.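 Activity criterion: percent growth below 10, measured after cells in 96-well plates were exposed to a single compound concentration for 48 hours.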 Active and inactive are the calls of the source.
Tested on: HOP-92 NSCLC
Assay: NCI-60 one-dose screen, 48 h (100 = growth as untreated, 0 = no growth, -100 = all killed)
Settings: 10 µM unless noted

Row | SMILES | growth
1 | C#CCOc1ccc2ncnc(Nc3cccc(NC(=O)C=C)c3)c2c1 | 66.1% (inactive)
2 | CCCCN1C(=O)/C(=c2\sc3n(c2=O)C2C(NN=3)N(CC)C(=O)N2CC)c2ccccc21 (stereo unspecified) | 26.8% (inactive)
3 | CCOC(=O)C1=NN(c2ccccc2)C(=O)/C1=C\N1C(=O)CC(=O)NC1=S | 102% (inactive)
4 | O=C(N/N=C/c1ccc(F)cc1)c1ccc(C(F)(F)F)nc1Nc1cccc(C(F)(F)F)c1 | -25.2% (active)
5 | C=C(C)[C@@H]1CC[C@]2(C(=O)O)CC[C@]3(C)[C@H](CC[C@@H]4[C@@]5(C)C[C@@H](Cc6cn(CCO[C@@H]7O[C@H](COC(C)=O)[C@H](OC(C)=O)[C@H](OC(C)=O)[C@H]7OC(C)=O)nn6)[C@H](O)C(C)(C)[C@@H]5CC[C@]43C)[C@@H]12 | -3.81% (active)
6 | S=C1CCSC(=S)N1CCCN1C(=S)CCSC1=S | 106% (inactive)
7 | O=C(COc1ccc(-c2nc3ccccc3[nH]2)cc1)N=Nc1c(O)[nH]c2ccc(Cl)cc12 | 93% (inactive)
8 | Cc1ccc(/C=N/Nc2nc(Nc3ccccc3)nc(-n3nc(C)cc3C)n2)cc1 | 60.7% (inactive)
9 | O=[N+]([O-])c1ccc(N/N=C(/C(=N/Nc2ccc([N+](=O)[O-])cc2)c2ccccc2)c2ccccc2)cc1 | 107% (inactive)
10 | CCOC(=O)c1c(NC(=O)c2ccc(C(C)C)cc2)sc2c(CN(C)C)c(O)ccc12 | 69.5% (inactive)
11 | C#Cc1ccc(NC(=O)c2ccc(/C=C/C(=O)c3nccn3C)cc2)cc1 | -25.4% (active)
12 | O=C(NCCCCNC(=O)OCc1ccc2c(Cl)cc(Cl)c(O)c2n1)OCc1ccc2c(Cl)cc(Cl)c(O)c2n1 | 48.5% (inactive)
13 | c1cc2[nH]ncc2cc1-c1nc2ccc3[nH]ncc3c2c2c1CCCC2 | 16.9% (inactive)
14 | C[C@H](NC(=O)[C@@H](C)N)[C@H](Oc1ccc2c(cnn2-c2ccc(F)cc2)c1)c1ccc2c(c1)OCCO2 | -4.6% (active)
15 | O=S(=O)(NCCCNc1nccc(-c2c(-c3ccc(F)c(O)c3)nc3occn23)n1)c1ccccc1 | 71% (inactive)
16 | O=C(NCc1ccccc1)Nc1ccccc1CNc1nc(Nc2ccc(OCCN3CCCC3)cc2)ncc1Cl | 83.8% (inactive)

Row | SMILES | growth
17 | C=CCc1c2c(c(OC)c3ccoc13)C(=O)/C(=C/c1ccccc1OC)O2 | 58.8% (inactive)
18 | COc1ccc(NC(=O)c2sc3nc(C)c(C(=O)/C=C/c4cccc(OC)c4)cc3c2N)cc1 | 90.9% (inactive)
19 | N#Cc1c(NC(=O)c2ccccc2)sc2c1CCC(=O)C2 | -22.9% (active)
20 | CN(C)CCCn1c2c(c3ncccc3c1=O)C(=O)c1ccccc1-2 | 70.9% (inactive)
21 | CCOC(=O)Cn1c(O)c(N=Nc2ccc(S(N)(=O)=O)cc2)c2cc(Br)ccc21 | 96.4% (inactive)
22 | Cc1nc(-c2ccccc2)cc2c(O)c(C(=O)NN)[nH]c(=O)c12 | 85.6% (inactive)
23 | C#CCOc1cccc(Nc2ncnc3ccc(NC(=O)CCl)cc23)c1 | -76.5% (active)
24 | Oc1c(Cl)cc(Cl)cc1/C=N/Nc1nnc(N/N=C/c2cc(Cl)cc(Cl)c2O)c2ccccc12 | 13.9% (inactive)
25 | CCn1cc(C(=O)N/N=C/c2cccs2)c(=O)c2cc(F)c(N3CCNC(C)C3)c(F)c21 (stereo unspecified) | 53.8% (inactive)
26 | O=C(NNC(=O)c1ccc(-n2cc(-c3ccccc3)nn2)cc1)Nc1ccccc1 | 98.8% (inactive)
27 | O=C(c1ccc(Cl)cc1)N1CCN(c2ccnc3cc(Cl)ccc23)CC1 | 83.7% (inactive)
28 | CN1CCN(Cc2ccc3c(NNC(=O)c4ccccc4)nc4cc(F)ccc4n23)CC1 | 50.7% (inactive)
29 | c1ccc(CNc2c3ccccc3nc3ccccc23)cc1 | 25.9% (inactive)
30 | N#C/C(=C/c1ccc([N+](=O)[O-])cc1)n1nnc2cc(F)c(F)cc21 | 99.6% (inactive)
31 | O=C1CNC(c2ccccc2)C(c2ccccc2)N1 (stereo unspecified) | 86.3% (inactive)

Tested on: NCI-H522 lung
Assay: as above
Settings: 10 µM unless noted

Row | SMILES | growth
32 | C#CCOc1ccc2ncnc(Nc3cccc(NC(=O)C=C)c3)c2c1 | 50.3% (inactive)
33 | Nc1ncnc2c1N=C(c1ccc3c(c1)OCO3)CC(c1ccc([N+](=O)[O-])cc1)N2 (stereo unspecified) | 95.3% (inactive)
34 | CCCCN1C(=O)/C(=c2\sc3n(c2=O)C2C(NN=3)N(CC)C(=O)N2CC)c2ccccc21 (stereo unspecified) | -15.2% (active)
35 | CCOC(=O)C1=NN(c2ccccc2)C(=O)/C1=C\N1C(=O)CC(=O)NC1=S | 88.8% (inactive)
36 | O=C(N/N=C/c1ccc(F)cc1)c1ccc(C(F)(F)F)nc1Nc1cccc(C(F)(F)F)c1 | -15.9% (active)
37 | Cc1ccc(-c2csc(NC(=O)CN3CCN(c4cc5c(cc4F)c(=O)c(C(=O)O)cn5C4CC4)CC3)n2)cc1 | -11.7% (active)
38 | Clc1ccc(Sc2cnc(-c3ccccc3)o2)cc1 | 99.2% (inactive)
39 | COc1ccc(-c2cc(-c3ccc(Cl)cc3)c(C#N)c(=O)n2CCCCC(=O)Nc2ccccc2N)cc1 | 48.6% (inactive)
40 | C=C(C)[C@@H]1CC[C@]2(C(=O)O)CC[C@]3(C)[C@H](CC[C@@H]4[C@@]5(C)C[C@@H](Cc6cn(CCO[C@@H]7O[C@H](COC(C)=O)[C@H](OC(C)=O)[C@H](OC(C)=O)[C@H]7OC(C)=O)nn6)[C@H](O)C(C)(C)[C@@H]5CC[C@]43C)[C@@H]12 | 64.1% (inactive)
41 | S=C1CCSC(=S)N1CCCN1C(=S)CCSC1=S | 5.23% (active)
42 | O=C(COc1ccc(-c2nc3ccccc3[nH]2)cc1)N=Nc1c(O)[nH]c2ccc(Cl)cc12 | 93.6% (inactive)
43 | Cc1ccc(/C=N/Nc2nc(Nc3ccccc3)nc(-n3nc(C)cc3C)n2)cc1 | 15.7% (inactive)
44 | O=[N+]([O-])c1ccc(N/N=C(/C(=N/Nc2ccc([N+](=O)[O-])cc2)c2ccccc2)c2ccccc2)cc1 | 50.8% (inactive)
45 | CCOC(=O)c1c(NC(=O)c2ccc(C(C)C)cc2)sc2c(CN(C)C)c(O)ccc12 | 97.2% (inactive)
46 | C#Cc1ccc(NC(=O)c2ccc(/C=C/C(=O)c3nccn3C)cc2)cc1 | -26.7% (active)
47 | O=C(NCCCCNC(=O)OCc1ccc2c(Cl)cc(Cl)c(O)c2n1)OCc1ccc2c(Cl)cc(Cl)c(O)c2n1 | -2.86% (active)
48 | c1cc2[nH]ncc2cc1-c1nc2ccc3[nH]ncc3c2c2c1CCCC2 | -28.2% (active)
49 | C[C@H](NC(=O)[C@@H](C)N)[C@H](Oc1ccc2c(cnn2-c2ccc(F)cc2)c1)c1ccc2c(c1)OCCO2 | 24.8% (inactive)
50 | CCN(CC)c1nc(SCc2ccccc2Cl)ncc1C | 99% (inactive)
51 | O=S(=O)(NCCCNc1nccc(-c2c(-c3ccc(F)c(O)c3)nc3occn23)n1)c1ccccc1 | 75.6% (inactive)

Row | SMILES | growth
52 | O=C(NCc1ccccc1)Nc1ccccc1CNc1nc(Nc2ccc(OCCN3CCCC3)cc2)ncc1Cl | 108% (inactive)
53 | C=CCc1c2c(c(OC)c3ccoc13)C(=O)/C(=C/c1ccccc1OC)O2 | 48.5% (inactive)
54 | COc1ccc(NC(=O)c2sc3nc(C)c(C(=O)/C=C/c4cccc(OC)c4)cc3c2N)cc1 | 39.2% (inactive)
55 | N#Cc1c(NC(=O)c2ccccc2)sc2c1CCC(=O)C2 | -12.7% (active)
56 | CN(C)CCCn1c2c(c3ncccc3c1=O)C(=O)c1ccccc1-2 | 34.4% (inactive)
57 | CCOC(=O)Cn1c(O)c(N=Nc2ccc(S(N)(=O)=O)cc2)c2cc(Br)ccc21 | 70.8% (inactive)
58 | Cc1nc(-c2ccccc2)cc2c(O)c(C(=O)NN)[nH]c(=O)c12 | 94.3% (inactive)
59 | O=C(Nn1c2c(sc1=Nc1ccccc1)C(=O)c1ccccc1C2=O)c1cc2ccc1CCc1ccc(cc1)CC2 | 68% (inactive)
60 | CNC(=O)c1c(NC(=O)c2ccc(C(F)(F)F)cc2)sc2c1CCC(=O)C2 | -26.1% (active)
61 | C#CCOc1cccc(Nc2ncnc3ccc(NC(=O)CCl)cc23)c1 | -76.3% (active)
62 | CS(=O)(=O)Nc1cc(-c2ccc3ncnc(Nc4ccc5c(cnn5Cc5ccccn5)c4)c3c2)cnc1Cl | 67.9% (inactive)
63 | Oc1c(Cl)cc(Cl)cc1/C=N/Nc1nnc(N/N=C/c2cc(Cl)cc(Cl)c2O)c2ccccc12 | 14.1% (inactive)
64 | CCn1cc(C(=O)N/N=C/c2cccs2)c(=O)c2cc(F)c(N3CCNC(C)C3)c(F)c21 (stereo unspecified) | 71.1% (inactive)
65 | O=C(NNC(=O)c1ccc(-n2cc(-c3ccccc3)nn2)cc1)Nc1ccccc1 | 108% (inactive)
66 | COc1ccc(CC(C#N)c2cc3ccccc3[nH]2)cc1 (stereo unspecified) | 84.3% (inactive)
67 | O=C(c1ccc(Cl)cc1)N1CCN(c2ccnc3cc(Cl)ccc23)CC1 | 56.5% (inactive)
68 | CN1CCN(Cc2ccc3c(NNC(=O)c4ccccc4)nc4cc(F)ccc4n23)CC1 | 28% (inactive)
69 | c1ccc(CNc2c3ccccc3nc3ccccc23)cc1 | 56.8% (inactive)
70 | N#C/C(=C/c1ccc([N+](=O)[O-])cc1)n1nnc2cc(F)c(F)cc21 | 62.6% (inactive)
71 | O=C1CNC(c2ccccc2)C(c2ccccc2)N1 (stereo unspecified) | 88.6% (inactive)
